# Among all 11,000 compounds or so, about 310 (2.8%) were called active. Rule as the data show it: active = activity change below about -85%; inactive = the rest. Many of the other results were omitted from the sample, so actives are more common in it than they were.
# Tested on: intestinal alkaline phosphatase [Mus musculus]
# Assay: activators of mouse IAP, confirmation, biochemical, luminescence, single concentration (AID 434970)
# Conditions: purified mouse IAP, CDP-Star luminescence, 30 min, at 10 µM; activation factor: measured here: IAP activation factor, stronger effect = higher value; activity change, negative = activation: stronger effect = lower value
Compound,activation factor,"activity change, negative = activation"
OC[C@@H]1[C@@H](c2ccccc2)C(c2cccc(Cl)c2)=NN1c1ccccc1,2.28,-128% (active)
CSc1nc(Oc2ccc(=O)n(C)n2)nc(N(C)C)n1,1.07,-6.65% (inactive)
COc1ccc(C2NCCO2)cc1OC (stereo unspecified),0.954,4.65% (inactive)
COc1ccc(NC(=O)Nc2ccc3c(c2)C(=O)N([C@H](C)CO)C[C@H](C)[C@@H](CN(C)S(=O)(=O)c2ccc(OC)cc2)O3)cc1,1.77,-77.3% (inactive)
COc1cc(NC(=O)NCC2CCN(Cc3ccccc3Cl)CC2)cc(OC)c1OC,2.47,-148% (active)
O=C(c1ccc(F)cc1)N1CCN(c2cc(=O)[nH]nc2-c2ccccc2)CC1,1.17,-17.4% (inactive)
O=C(Nc1cccc(-c2cccc(Cl)c2)c1)C1CCN(Cc2ccon2)CC1,1.73,-73.1% (active)
N#Cc1nc(-c2ccc(Cl)cc2)oc1NCc1ccco1,0.952,4.8% (inactive)
O=C(NCC1CCN(Cc2ccccc2F)CC1)Nc1cccc(Br)c1,2.05,-105% (active)
O=C(N1CCOCC1)C1(c2ccccc2)CCCCC1,0.901,9.95% (inactive)
COC(=O)c1ccccc1NC(=O)Nc1ccc2c(c1)OCO2,1.08,-8% (inactive)
COc1ccc(C)cc1NC(=O)C1C2C=CC(C2)C1C(=O)O (stereo unspecified),0.955,4.55% (inactive)
CC(Oc1ccc(Br)cc1)C(=O)N1CCc2ccccc21 (stereo unspecified),1.16,-16.1% (inactive)
CC(=O)NC(NC(=S)Nc1ccc(N=Nc2ccccc2C)cc1C)C(Cl)(Cl)Cl (stereo unspecified),0.848,15.2% (inactive)
CSc1ccccc1NC(=O)Nc1cccc(Cl)c1,1.48,-48.5% (inactive)
CCn1c(CNc2nc3ccccc3n2C(C)C)nc2ccccc21,1.97,-97.3% (active)
Cc1ccc(-c2nn3c(C)nnc3s2)cc1NC(=O)c1ccc(-c2cccc(Cl)c2)o1,0.849,15.2% (inactive)
COc1ccc(NC(=O)NC[C@@H]2CC[C@@H](Cc3ccc(-c4ccccc4)cc3)O2)cc1,2.82,-182% (active)
O=C(NCCSCc1ccco1)Nc1cc(Cl)cc(Cl)c1,1.27,-27.2% (inactive)
S=C(NCc1ccccc1)NC1CCSc2ccccc21 (stereo unspecified),2.51,-151% (active)
Cc1cc(C)c(CN2CCN(C(=O)Cn3cnc(C(=O)Nc4ccc(C)c(C)c4)n3)CC2)c(C)c1,1.13,-13.2% (inactive)
O=C(Nc1ccc(Br)cc1)Nc1ccccc1F,1.81,-81.1% (inactive)
C=CCNc1nc(-c2sc(NC(C)=O)nc2C)cs1,0.932,6.75% (inactive)

Compound,activation factor,"activity change, negative = activation"
CC(=O)NC1CC2CCCC(C1)N2CC(=O)Nc1ccccc1 (stereo unspecified),1.09,-9.05% (inactive)
COc1ccc2c(c1OC)C(=O)N(c1ccc(C)c(C)c1)C2=O,0.976,2.45% (inactive)
COc1ccc(C(=O)Nc2ccccc2C(=O)N/N=C/c2cccc3ccccc23)cc1,1.02,-1.95% (inactive)
CCc1ccc(NC(=O)NC(C)c2ccc3c(c2)OCO3)cc1 (stereo unspecified),2.66,-166% (active)
COC(=O)c1ccc(NC(=S)NC2CCc3ccccc32)cc1 (stereo unspecified),1.51,-50.8% (inactive)
C#CCOCCOCCOCCNc1nc(N2CCN(C(=O)CCCCCCCCCCNC(=O)[C@H]([C@@H](C)CC)n3cc(CCCCN=C(N)N)nn3)CC2)nc(N2CCN(C(=O)CCCCCCCCCCNC(=O)[C@H]([C@@H](C)CC)n3cc(CCCCN=C(N)N)nn3)CC2)n1,22.7,-2170% (active)
O=C(NCCOc1ccccc1F)Nc1ccc(Br)cc1,1.46,-45.9% (inactive)
Cc1noc(C)c1S(=O)(=O)N1CCC(C(=O)NCCN2CCC(C)CC2)CC1,1.01,-1.4% (inactive)
Cc1ccc(CN2CCC(C(=O)Nc3cccc(-c4cccc(F)c4)c3)CC2)o1,1.48,-48.2% (inactive)
O=C(Nc1cccc(F)c1)Nc1cccc(Cl)c1,2.11,-111% (active)
CCN(CC)c1ccc(NC(=O)c2cccc(OC)c2)c(C)c1,0.97,3.05% (inactive)
CN1CCN(S(=O)(=O)c2ccc(SCCOc3ccccc3)nc2)CC1,0.96,4% (inactive)
Cc1ccc(N2C(=O)c3ccc(C(=O)Nc4cccnc4)cc3C2=O)c(C)c1,0.946,5.45% (inactive)
CC1(C)CC(=O)C2=C(C1)N=c1s/c(=C/c3ccc(F)c(F)c3)c(=O)n1C2c1ccc(F)cc1 (stereo unspecified),0.856,14.4% (inactive)
CCc1ccc(NC(=O)c2sccc2-n2cccc2)cc1,1.04,-4.35% (inactive)
C#CCOCCOCCOCCNc1nc(N2CCN(C(=O)CCCCCCCCCCNC(=O)[C@H](CCCCN)n3cc(C)nn3)CC2)nc(N2CCN(C(=O)CCCCCCCCCCNC(=O)[C@H](CCCN=C(N)N)n3cc(C[C@@H](C)CC)nn3)CC2)n1,3.95,-295% (active)
FC(F)Sc1ccc(NC(=S)NCC2CCCCC2)cc1,1.45,-44.6% (inactive)
CC(C)(C)OC(=O)N[C@@H](Cc1ccccc1)c1nnc(SCC(=O)O)o1,0.956,4.4% (inactive)
COc1ccccc1CNC(=O)C1(NC(=O)Nc2ccc(C)cc2)CCCCC1,3.44,-244% (active)
Cc1ccc(Cn2nc(C)c(NC(=O)C3CC3)c2C)cc1,1.06,-6.3% (inactive)
COc1ccc(NC(=O)Nc2ccc3c(c2)C(=O)N([C@H](C)CO)C[C@H](C)[C@@H](CN(C)S(=O)(=O)c2cccs2)O3)cc1,2.1,-110% (active)
O=C(NCC1CC1(Cl)Cl)Nc1ccc(Cl)c(Cl)c1 (stereo unspecified),2.53,-153% (active)
C=CCN1C2CCCC1CC(NC(=O)Nc1cccc(C(C)=O)c1)C2 (stereo unspecified),0.972,2.8% (inactive)

Compound,activation factor,"activity change, negative = activation"
COc1ccccc1CC(=O)N(CCC#N)CCC#N,0.913,8.65% (inactive)
CCn1c(CC(=O)Nc2ccc(C)cc2)nnc1SCC(=O)NCc1ccccc1,1,-0.4% (inactive)
COc1ccc(NC(=O)NCc2ccncc2)cc1,1.01,-0.85% (inactive)
CC[C@]12c3[nH]c4ccc(OC)cc4c3CCN1C(=O)C(CC(=O)NCc1cccc(C(F)(F)F)c1)C[C@@H]2C(=O)N1CCN(C(=O)c2ccco2)CC1 (stereo partly specified),0.989,1.05% (inactive)
Cc1cccc(NC(=S)NC(C)CCc2ccccc2)c1 (stereo unspecified),1.15,-14.6% (inactive)
CCCc1cc(=O)oc2cc3occ(C)c3cc12,0.917,8.35% (inactive)
Cc1csc(NC(=O)Nc2ccc(Cl)cc2)n1,1.11,-11.1% (inactive)
Cc1nn(Cc2ccc(Cl)c(Cl)c2)c(C)c1NC(=O)c1cn(-c2ccccc2)nc1-c1ccccc1,2.62,-162% (active)
CCCc1n[nH]c2c1/C(=N\O)CCC2,1.05,-5.35% (inactive)
COc1cccc(NC(=O)NCCCCc2ccccc2)c1,2.16,-116% (active)
CN=C1N(C)C[C@@H]2[C@@H]3C(=O)N(Cc4ccccc4)C(=O)[C@@H]3[C@](Cc3ccccc3)(C(=O)OC)N12,1.16,-16.1% (inactive)
O=S(=O)(c1ccc(F)cc1)N1CCN(CC(O)COCc2cccs2)CC1 (stereo unspecified),0.928,7.2% (inactive)
C=CCc1cc(Cl)ccc1OC(=O)Nc1cccc(Cl)c1,2.05,-105% (active)
Cc1noc2ncnc(Sc3c(Cl)cccc3Cl)c12,0.906,9.4% (inactive)
O=C(OCC1OC2C(Oc3nc(=O)ccn32)C1O)c1ccccc1 (stereo unspecified),1.02,-1.5% (inactive)
C[C@H](CO)N1C[C@H](C)[C@@H](CN(C)S(=O)(=O)c2ccc(F)cc2)Oc2ccc(NC(=O)Nc3ccccc3)cc2C1=O,1.91,-91.2% (inactive)
Cc1ccc(SCCCn2cnc3ccccc3c2=O)cc1,0.958,4.25% (inactive)
CC(C)N1CC2=C(OC(N)=C(C#N)C2c2cccnc2)/C(=C/c2cccnc2)C1 (stereo unspecified),0.917,8.3% (inactive)
O=C(O)C1C2C=CC(O2)C1C(=O)NCCC1=CCCCC1 (stereo unspecified),1.12,-12.2% (inactive)
COc1cc(OC)c(C2N(c3ccccn3)C(=O)C3CCCN32)cc1OC (stereo unspecified),1.11,-10.6% (inactive)
N#C/C(=C1/CCCCCN1)c1nc2ccccc2[nH]1,1.08,-7.65% (inactive)
COc1ccc(-c2cc(C(=O)Nc3cc(C)nn3-c3ccccc3)no2)cc1,0.921,7.9% (inactive)

# — PubChem BioAssay AID434970 (Sanford-Burnham Center for Chemical Genomics, 2010)
